Rows were chosen to be rich in hits. Some 10% of all compounds tested hit in one or more screens of this group.
GPT2 inhibitor – blocks human glutamate pyruvate transaminase 2. Q8TD30. 100,000 compounds, 0.25% hits. Potency, µM (top dose mostly 57.7 µM), actives largely listed as inhibitors. AID 1671188. Recombinant GPT2, coupled pyruvate oxidase/HRP Amplex Red fluorescence; note: nearly all actives have a fitted effect of over 60% in size
Target sequence (Q8TD30 whole entry, looked up): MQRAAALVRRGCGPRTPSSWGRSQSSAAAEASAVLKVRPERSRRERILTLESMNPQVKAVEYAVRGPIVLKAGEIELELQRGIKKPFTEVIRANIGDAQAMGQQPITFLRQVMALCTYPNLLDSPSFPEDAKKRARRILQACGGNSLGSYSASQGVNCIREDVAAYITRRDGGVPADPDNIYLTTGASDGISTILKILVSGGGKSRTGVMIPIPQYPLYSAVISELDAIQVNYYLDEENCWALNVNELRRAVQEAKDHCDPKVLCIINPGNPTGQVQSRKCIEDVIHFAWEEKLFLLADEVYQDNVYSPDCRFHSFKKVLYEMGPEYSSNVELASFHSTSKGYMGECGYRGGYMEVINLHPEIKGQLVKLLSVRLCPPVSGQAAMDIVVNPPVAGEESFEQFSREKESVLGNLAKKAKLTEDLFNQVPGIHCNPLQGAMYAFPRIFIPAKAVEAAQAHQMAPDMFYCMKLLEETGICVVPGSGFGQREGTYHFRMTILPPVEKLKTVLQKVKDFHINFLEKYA
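Recombinant GPT2 (10ng/uL) with 250uM a-KG and 2mM L-alanine, 30 min at room temperature, in HEPES pH 7.5 buffer. Pyruvate detected by pyruvate oxidase/HRP/Amplex Red fluorescence after 30 min in the dark; AOA (50uM) as positive control.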
HEK cytotox – HEK 293 cell cytotoxicity; HEK 293 viability, ATP luminescence (CellTiter-Glo), 48-72 h; Potency, µM (titrated, usually from 115 µM), hits mostly inhibitors; 94,000 compounds, 6.6% hits; AID 1345083; note: nearly all actives have a fitted effect of over 60% in size
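ATP-coupled CellTiter-Glo luminescence served as viability read-out, recorded 10 min after reagent addition at room temperature. HEK 293 cells, 250 cells/well, had been incubated with pintool-transferred compound for 48 or 72 hr at 37 degree Celsius.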
hNpr1 antagonist – human Npr1 receptor antagonism; HEK293 hNpr1 GloSensor cGMP, ANP-stimulated luminescence; P16066; AID 1347048; Potency, µM (highest dose often 46.3 µM), actives largely listed as inhibitors; 76,000 compounds, 1.6% hits; calls by dose curve; note: nearly all actives have a fitted effect of over 60% in size
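Compound pre-incubated 30 min at room temperature on GloSensor-loaded HEK293 cells stably carrying hNpr1 and the pGS-40F cGMP biosensor. Stimulation uses hNppA at 0.1 nM final; luminescence is taken at baseline and 20 min post-agonist.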
NIH3T3 tox – cytotoxic compounds in NIH 3T3 cells; NIH 3T3 viability, CellTiter-Glo ATP luminescence, 48-72 h; Potency, µM (highest dose often 96.7 µM), actives largely listed as inhibitors; 94,000 compounds, 4.3% hits; note: nearly all actives have a fitted effect of over 55% in size
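Cytotoxicity is measured as loss of cellular ATP: NIH 3T3 cells (400/well) are exposed to compound for 48 or 72 hr at 37 °C, then CellTiter-Glo luminescence is imaged after 10 min at room temperature.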
Luciferase inh – inhibitors of firefly (Photinus pyralis) luciferase. purified P. pyralis luciferase, luminescence, biochemical. Potency, µM (doses to about 115 µM), most hits filed as inhibitors. 76,000 compounds, 2.5% hits. AID 1347043; note: nearly all actives have a fitted effect of over 65% in size
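Luminescence read by CCD imager after adding enzyme (10nM final) to wells holding compound, titrated in qHTS. Substrates 10uM each D-luciferin and ATP; buffer 50mM Tris acetate pH 7.5, 10mM Mg acetate, Tween-20, BSA.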
Hits are given with their value; n = inactive; u = inconclusive; x = not tested or not shown; ! = not active in a repeat; [ ] = another dose, or the depositor's remark. Unless noted, calls come from the whole dose curve; as a rule, active = well fitted curve in the direction sought with a large enough effect; inconclusive = small, poorly fitted or top-dose-only effect, or another doubt; inactive = no such curve, though single readings can be large; an effect the other way counts as inactive or inconclusive.

SMILES | GPT2 inhibitor | HEK cytotox | hNpr1 antagonist | NIH3T3 tox | Luciferase inh
Cc1ccc2oc(C(=O)NC3CC(=O)N(C(C)C)C3)c(C)c2c1 (stereo not given) | n | n | n | n | n
C=CC1C(O[C@@H]2O[C@H](CO)[C@@H](O)[C@H](O)[C@H]2O)OC=C(C(=O)OC)C1CC(=O)O (stereo not given in full) | n | x | x | x | x
OC[C@@H]1CN(Cc2cccc(F)c2)C[C@H]1c1nc(-c2ccncc2)no1 | n | 45µM | n | n | n
O=c1c2nc(NCc3ccccc3)ccc2ncn1Cc1ccccn1 | n | u | n | 79.4µM | n
CCn1cc(-c2ccc(OC)cc2)cc1C(=O)N1CCCCCC1 | n | u | n | n | n
Cn1c2c(c3ccccc31)CN(C(=O)NC1CCCCC1)CC2 | n | 44.7µM | n | 31.6µM | n
CCc1nc2c(c(-c3ccc(OC)cc3)n1)CN(C(=O)c1ccccc1F)CC2 | n | u | x | u | x
COc1ccccc1-c1cccc(C(=O)N2CCN(C(C)=O)CC2)c1 | n | n | x | n | x
Fc1ccccc1CC1CCN(CC2[C@H]3CNC[C@@H]23)CC1 (stereo not given in full) | n | u | n | 35µM | n
Cc1nn2c(c1-c1ccccc1OCc1ccccc1)N(Cc1ccc(OCC(=O)O)cc1)CCC2 | n | n | n | 25µM | n
CN1c2cc(C(=O)Nc3cccc(Br)c3)ccc2C(=O)N2CCCCCC21 (stereo not given) | n | u | n | u | u
CNC(=O)c1cc(C2CC2)nc2c1c(C1CCN(C(=O)c3ccc(F)cc3)C1)nn2C (stereo not given) | x | n | x | n | x
CCOC(=O)[C@H]1C[C@]2(CCCCNC2=O)N(C(C)=O)[C@H]1c1ccccc1 | x | n | x | u | x
Cc1nn(C)c2nc(NCCCOC3CCCC3)sc12 | n | 31.6µM | u | u | 35.5µM
COc1cccc(-c2cccc(CCOc3cnc4c(ccn4CC(=O)O)c3)c2)c1 | u | u | n | u | n
Cc1csc(NC(=O)c2nc3c(o2)CCN(Cc2c(F)cccc2F)CC3)n1 | n | u | n | u | 28µM
Cc1ccc(-c2cc3c(=O)n(CCNC(=O)c4ccc(N(C)C)cc4)ccn3n2)cc1C | n | n | n | n | n
CCc1[nH]c2ccc(CNC(=O)c3scc4c3OCCO4)cc2c1C | n | u | n | n | u
O=C(Nc1cccc(-c2ccc(N3CCOCC3)nn2)c1)Nc1ccccc1C(F)(F)F | n | u | n | u | 2.24µM
CCOC(=O)C1(Cc2cccc(Cl)c2)CCCN(C(=O)c2csc(C(C)=O)c2)C1 (stereo not given) | n | 40µM | n | n | u
COc1cccc(-c2ccc(C(=O)NCCNC(=O)c3ccccc3F)cc2)c1 | x | 89.1µM! | x | n | x
COc1ccccc1-c1cccc(CN2CCC(NC(=O)N(C)C)CC2)c1 | n | 79.4µM | x | u | x
COC(=O)[C@@H]1Cc2c([nH]c3ccccc23)[C@H]2C[C@@H](NCCN3CCOCC3)C[C@@H](c3ccc(F)c(F)c3)N21 | u | u | n | 28.2µM | n
COc1ccccc1CCC(=O)N1[C@@H]2CC[C@H]1CC(NC(=O)c1ccc(F)cc1)C2 (stereo not given in full) | n | n | n | n | n
O=C(CN1C(=O)NC(c2ccc(Cl)cc2)C2=C1COC2=O)Nc1ccc2c(c1)OCO2 (stereo not given) | n | u | n | u | n
SMILES | GPT2 inhibitor | HEK cytotox | hNpr1 antagonist | NIH3T3 tox | Luciferase inh
Cc1cc(=O)n(CC(=O)Nc2ccc(C)c(C)c2)c(N2CCc3ccccc3C2)n1 | n | u | n | n | n
Cn1ncc2c(C(=O)NCc3ccc4c(c3)OCO4)cc(-c3ccccc3)nc21 | n | u | x | u | x
Cc1cccc(-c2noc([C@@H]3Cc4nc[nH]c4CN3C(=O)c3ccc(-c4ccccc4)cc3)n2)c1 | n | 35µM | n | 20µM | n
O=C(c1cncc(Br)c1)N1CCC(CCOc2ccccc2F)C1 (stereo not given) | n | 40µM | n | u | n
C#CCNC(=O)c1ccc2nnc(-c3cncc(Cl)c3)n2c1 | n | n | x | n | x
Cc1noc(C)c1-c1cc(-c2ccc(CO)cc2)cn2cncc12 | n | u | n | u | n
O=C(Cc1ccc2c(c1)OCCCO2)NC1CCCc2c1[nH]c1c(Cl)cccc21 (stereo not given) | n | u | n | u | n
O=C1COc2cc(C(=O)NC3CC(c4nnc(CO)n4C4CC4)C3)ccc2N1 (stereo not given) | n | n | n | n | n
CS(=O)(=O)c1ccc(CN2C[C@@H]3C[C@H]2C(=O)N(Cc2ccc(OC(F)(F)F)cc2)c2ccccc2O3)cc1 | n | 32µM | n | 32µM | n
Cc1ccc(C(=O)N2CCC(N3C(=O)c4c(c(C)nn4-c4ccccc4)C3C3CC3)C2)cc1 (stereo not given) | x | 25µM | x | 18µM | x
CCN1c2cc(C(=O)Nc3cccc(Br)c3)ccc2C(=O)N2CCCCC21 (stereo not given) | n | 17.8µM | n | 17.8µM | n
COc1ccc(-c2cc(-c3cccc(CO)c3)cn3cncc23)cn1 | n | u | n | 40µM | n
CCCNC(=O)c1c(C)oc2ccn(Cc3ccc(F)cc3)c(=O)c12 | n | 35µM | n | u | n
C#CCNC(=O)[C@@H]1Cc2cn(Cc3c(C)noc3C)c3cccc(c23)[C@H](CC(C)C)N1 | u | 40µM | n | 50µM | n
COc1ccccc1-c1cccc(CN2CCC(NC(=O)c3cccc(Cl)c3)CC2)c1 | n | 45µM | x | u | x
Cc1cc(NC(=O)c2ccc3c(c2)N(C)C2CCCN2C3=O)ccc1Br (stereo not given) | n | n | n | n | u
O=C(N[C@@H](Cn1cc(Cl)c(=O)[nH]c1=O)C(=O)O)C1CCC1 | n | n | n | n | n
COc1ccc(CN2Cc3[nH]nc(-c4ccc(CO)cc4)c3CC2=O)cc1 | n | n | n | u | n
COc1ncc(-c2n[nH]c3c2CC(=O)N(Cc2ccccc2)C3)cn1 | n | u | n | 25µM | n
O=C(NCc1cccc(C(F)(F)F)c1)C1CCc2nnc(CN[S+](=O)([O-])c3ccccc3Cl)n21 (stereo not given) | n | n | x | u | x
C=CCNC(=O)N[C@H]1CO[C@H]2[C@@H]1OC[C@@H]2Nc1nccc(-c2ccc(OC)cc2)n1 | n | 89.1µM | n | u | n
CCOC(=O)C1(Cc2cccc(OC)c2)CCCN(C(=O)CSc2ccncc2)C1 (stereo not given) | u | 28µM | n | n | n
CC(=O)Nc1cccc(-c2n[nH]c3c2CC(=O)N(Cc2ccccc2)C3)c1 | n | 100µM | n | u | n
Cc1noc(-c2ccc(OC3CN(C(=O)Cc4ccccc4)C3)cc2)n1 | n | u | n | n | n
O=C(NCc1ccccc1F)C1CCCCN1Cc1ccc(-c2ccsc2)cc1 (stereo not given) | n | u | x | 32µM | x
SMILES | GPT2 inhibitor | HEK cytotox | hNpr1 antagonist | NIH3T3 tox | Luciferase inh
O=C(Nc1ccc(F)cc1)c1ccc(Cn2ccn3nc4c(c3c2=O)CCCC4)cc1 | n | n | n | n | n
COc1ccc(-c2cccc(C(=O)N3CCN(C(=O)Cc4ccccn4)CC3)c2)nn1 | x | n | x | n | x
CN1C[C@@H](NC(=O)c2ccccc2)C[C@H]1c1nc(-c2ccc3c(c2)OCO3)no1 | n | 79µM | n | u | n
COc1ccc(F)cc1-c1ccc(CN2CCC(N[S+](=O)([O-])c3ccc(C)cc3)C2)cc1 (stereo not given) | x | 32µM | x | 28µM | x
C#CCN(C)C(=O)C[C@@H]1c2nc(NC(=O)CCCCC)sc2C[C@@H]2[C@](C)(CO)[C@H](O)CC[C@]21C | n | n | n | n | n
CCN1c2cc(C(=O)Nc3ccc(OC)cc3)ccc2C(=O)N2CCCCC21 (stereo not given) | n | u | n | u | n
